The list is not random: actives were taken first. Their share in the collection is about 3.8%.
A549 tox-1: counter-screen for Nrf2 inhibitors: cytotoxicity in A549 cells; Potency, µM (series often up to 46 µM), most hits filed as inhibitors; 0.16% of 390,000 active; AID 504648; A549 ARE-Fluc cells, CellTiter-Fluor viability, 18-24 h
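A549 ARE-Fluc cells in 5% FBS OPTI-MEM, 5000 cells/well, rested 2 h then exposed to compounds in concentration-response for 18-24 h at 37 °C. Viability by CellTiter-Fluor fluorescence (Ex 405/Em 525) after 30 min; luciferase luminescence (BugLite, 15 min, RT) read afterwards.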
HepG2 tox-1: counter-screen for TGF-b inhibitors: cytotoxicity in HepG2 cells. Potency, µM (doses to about 46.1 µM), actives largely listed as cytotoxic. 0.76% of 410,000 active. HepG2 CAGA-GFP viability, ATP luminescence, 18 h
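HepG2 CAGA-GFP cells (1000/well, DMEM with 1% FBS) received compound, then TGF-beta at 500 pg/mL final, and were incubated 18 hours at 37 degrees C. Viability was read by CellTiter-Glo luminescence. Media-only wells were set as complete cell-killing and DMSO as no toxicity.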
TGFb inhibitor: inhibitors of TGF-b signaling; HepG2 CAGA-GFP TGF-b/SMAD3 reporter, GFP fluorescence, 18 h; TGF-beta stimulated, 500 pg/mL final; Potency, µM (series often up to 46.1 µM), hits mostly inhibitors; 1.2% of 410,000 active; also: nearly all actives have a fitted effect of over 65% in size
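First, reporter cells (HEPG2 CAGA-GFP) rested 2 h at 37 degrees C. Next, compounds were pinned in and TGF-beta added to 500 pg/mL final. After 18 h, GFP was imaged per cell and summed per well.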
ATXN2 expr inh: ATXN2 expression inhibition; HEK-293 ATXN2-luciferase reporter, luminescence, 24 h; 0.72% of 360,000 active; Potency, µM (series often up to 57 µM), actives largely listed as inhibitors; also: nearly all actives have a fitted effect of over 55% in size
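ATXN2-luciferase reporter cells (luciferase flanked by upstream and downstream ATXN2 gene portions) were treated 24 h at 37 °C with compounds at up to 57 uM. SteadyGlo luminescence gave expression; GF-AFC fluorescence gave viability.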
Nrf2 block: blocks Nrf2 signaling; A549 ARE-Fluc reporter, luciferase luminescence, 18-24 h; Potency, µM (top dose mostly 46 µM), actives largely listed as inhibitors; 2.1% of 360,000 active; AID 504444; also: nearly all actives have a fitted effect of over 60% in size
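Quantitative HTS in A549 cells stably bearing an antioxidant response element-firefly luciferase construct. Inhibition of Nrf2-driven transcription was scored by luminescence after 18-24 h of compound exposure at 37 °C.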
ATXN viability: reduces viability in counter-screen for ATXN expression inhibitors. S2 cells (HEK-293 line with an ATXN2-luciferase reporter) viability, CellTiter-Fluor protease fluorescence, 24 h. Potency, µM (top dose mostly 56.7 µM), most hits filed as cytotoxic. 0.49% of 400,000 active; also: nearly all actives have a fitted effect of over 40% in size
FLuc counter 3: blocks purified firefly luciferase in Nrf2 counterscreen | shares compounds with Nrf2 block | purified firefly luciferase, luminescence inhibition | Potency, µM (doses to about 57.5 µM), most hits filed as inhibitors | 4% of 1,400 active; also: nearly all actives have a fitted effect of over 65% in size
Target sequence (P08659 whole entry, looked up): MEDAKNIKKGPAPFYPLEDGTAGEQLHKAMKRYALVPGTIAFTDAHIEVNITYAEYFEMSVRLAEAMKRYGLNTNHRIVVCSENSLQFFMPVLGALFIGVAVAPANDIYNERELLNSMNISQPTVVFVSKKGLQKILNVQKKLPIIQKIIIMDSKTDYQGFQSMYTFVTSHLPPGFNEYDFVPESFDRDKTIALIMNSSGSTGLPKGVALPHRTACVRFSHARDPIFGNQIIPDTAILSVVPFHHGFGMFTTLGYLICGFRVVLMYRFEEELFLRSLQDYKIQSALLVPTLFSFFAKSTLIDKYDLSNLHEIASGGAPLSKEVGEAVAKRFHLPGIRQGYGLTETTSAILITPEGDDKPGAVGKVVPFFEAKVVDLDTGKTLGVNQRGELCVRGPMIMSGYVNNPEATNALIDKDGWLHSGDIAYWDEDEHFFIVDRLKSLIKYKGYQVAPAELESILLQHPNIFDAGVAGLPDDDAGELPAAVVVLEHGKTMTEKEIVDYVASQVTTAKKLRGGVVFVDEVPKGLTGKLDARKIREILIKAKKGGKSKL
A549 tox-2: toxic to A549 ARE-Fluc cells in Nrf2 counterscreen; shares compounds with Nrf2 block; 2% of 1,400 active; A549 ARE-Fluc cells, cytotoxicity counterscreen; Potency, µM (highest dose often 46.1 µM), most hits filed as inhibitors;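 also: cells exposed to compounds for 18 to 24 hours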
ARE-Fluc inh: reduces Nrf2 ARE reporter signal in A549 cells; shares compounds with Nrf2 block; 74% of 1,400 active; AID 720524; A549 ARE-firefly luciferase reporter, luminescence; Potency, µM (titrated, usually from 46.1 µM), most hits filed as inhibitors; also: nearly all actives have a fitted effect of over 65% in size
TGFb CAGA inh: TGF-b pathway inhibition, cherry-pick retest; HepG2 CAGA-GFP TGF-b reporter, GFP fluorescence, 18 h; cells stimulated with TGF-beta, 500 pg/mL; shares compounds with TGFb inhibitor; Potency, µM (doses to about 46.1 µM), actives largely listed as inhibitors; 63% of 1,600 active; also: nearly all actives have a fitted effect of over 65% in size
HepG2 tox-2: counter-screen for TGF-b inhibitors: cytotoxicity in HepG2 cells; shares compounds with TGFb inhibitor; HepG2 CAGA-GFP viability, ATP luminescence, 18 h; cells stimulated with TGF-beta, 500 pg/mL; Potency, µM (doses to about 46.1 µM), usual class: inhibitors; 27% of 1,600 active; AID 720535; also: nearly all actives have a fitted effect of over 70% in size
TGFb CCL64 inh: orthogonal confirmation of TGF-b inhibitors in CCL64 cells | shares compounds with TGFb inhibitor | CCL64 CAGA-GFP reporter, TGF-b stimulated, GFP fluorescence, 18 h | Potency, µM (highest dose often 46.1 µM), most hits filed as inhibitors | 41% of 1,600 active | AID 720536; also: nearly all actives have a fitted effect of over 65% in size
TGFb COP inh: blocks TGF-b signaling in HepG2 COP reporter; shares compounds with TGFb inhibitor; HepG2 COP-GFP TGF-b reporter, GFP fluorescence, 18 h; cells stimulated by added recombinant TGF-beta; Potency, µM (doses to about 46.1 µM), usual class: inhibitors; 3% of 1,600 active; also: nearly all actives have a fitted effect of over 70% in size
Numbers stand for hits; . = inactive; ? = inconclusive; / = no result given; ! = not active in a repeat; [ ] = dose if it differs, or a comment. Calls follow the shape of the dose curve; as a rule, active = well fitted curve in the direction sought with a large enough effect; inconclusive = small, poorly fitted or top-dose-only effect, or another doubt; inactive = no such curve, though single readings can be large; an effect the other way counts as inactive or inconclusive.

SMILES	A549 tox-1	HepG2 tox-1	TGFb inhibitor	ATXN2 expr inh	Nrf2 block	ATXN viability	TGFb CAGA inh	HepG2 tox-2	TGFb CCL64 inh	TGFb COP inh	others
Cc1ccccc1NC(=O)c1cc(-c2ccccc2)n(CCCN2CCOCC2)c1C	.	.	.	.	.	.	/	/	/	/
COc1cc2cc(C(=O)N3CC(COS(C)(=O)=O)c4ccc(O)cc43)[nH]c2c(OC)c1OC (stereo unspecified)	?	.	0.089µM	0.3µM	0.058µM	0.34µM	0.0058µM	0.033µM	0.0058µM	.	FLuc counter 3=.;A549 tox-2=?;ARE-Fluc inh=?
CNc1cc(Cl)c2nonc2c1[N+](=O)[O-]	?	.	5.6µM	28µM	?	22µM	3.3µM	13µM	2.6µM	?
COc1ccc(C(c2nnnn2-c2ccc(OC)cc2)N2CCC(n3c(=O)[nH]c4ccccc43)CC2)cc1 (stereo unspecified)	/	.	11µM	?	/	?	16µM	.	13µM	.
COc1ccc2[nH]c3c(c2c1)CCN1C(=O)C(CC(=O)NCc2cccc(C(F)(F)F)c2)C[C@H](C(=O)N2CCCCC2)[C@@]31C (stereo partly specified)	.	.	10µM	.	?	?	8.2µM	.	4.6µM	.
CCC1CN2CCc3cc(OC)c(OC)cc3C2CC1CC1NCCc2c1[nH]c1ccc(O)cc21 (stereo unspecified)	1.2µM	.	0.089µM	0.0075µM	0.52µM	?	0.018µM	1µM	0.037µM	.
CCCCCn1c(=O)c(C(=O)NCc2ccc(Cl)cc2)c(O)c2ccccc21	.	.	.	.	?	.	/	/	/	/
CCCSc1cc(OC)c(CCN)cc1OC	/	/	/	/	/	.	/	/	/	/
NC(=O)c1cn(C2OC(CO)C(O)C2O)c2ncnc(N)c12 (stereo unspecified)	?	.	0.11µM	0.28µM!	0.46µM	/	0.092µM	0.065µM	0.23µM	.	FLuc counter 3=.;A549 tox-2=?;ARE-Fluc inh=0.82µM
Cc1ccc(N2C(=O)NC(=O)/C(=C\C=C\c3ccco3)C2=O)cc1C	.	.	13µM	7.9µM	.	14µM	2.6µM	2.9µM	4.6µM	?
CC/C(=N\Nc1ccccc1)c1c(O)n(C)c(=O)n(C)c1=O	.	.	.	.	?	.	/	/	/	/
C=Cc1cc(OC)c2c(c1)c(=O)oc1c2cc(OC)c2c(O)ccc(C3OC(C)C(O)C(C)(O)C3O)c21 (stereo unspecified)	5.2µM	.	1.4µM	1.7µM	2.1µM	.	0.92µM	1.2µM	2.1µM	.
O=C(c1cn(Cc2ccccc2F)c2ncccc12)C(F)(F)F	.	.	?	.	.	.	?	.	.	.
CC(C)c1oc(=O)cc2c1[C@@H](O)[C@H]1OC(=O)[C@@]3(C)C[C@@H](O)[C@@H](O)[C@@]2(C)C13 (stereo partly specified)	?	.	8.9µM	?	18µM	?	2.9µM	?	5.2µM	.
CC1CCC/C=C/C2CC(O)CC2C(O)/C=C/C(=O)O1 (stereo unspecified)	?	.	0.11µM	?	0.26µM	?	0.065µM	?	?	.	FLuc counter 3=.;A549 tox-2=?
CCOC(=O)c1c(N)n(CCCOC(=O)c2ccco2)c2nc3ccccc3nc12	?	3.5µM	2.8µM	?	?	.	4.1µM	5.2µM	23µM	5.8µM
CCCCc1ccc(NC(=O)c2cccn(Cc3ccc(Cl)cc3)c2=O)cc1	.	.	?	.	/	.	/	/	/	/
O=C1NC(=O)N(Cc2ccc(F)cc2)C(=O)/C1=C\c1ccc(N2CCCC2)cc1	.	.	.	.	.	.	/	/	/	/
ClCCN(CCCl)c1ccc(C=Nc2ccncc2)cc1	/	.	.	/	/	/	/	/	/	/
COc1ccc(CCNC(=O)c2ccc3c(c2)N(Cc2cccc(Cl)c2)C(=O)CS3)cc1OC	.	.	.	?	.[9.27 µM]	?	/	/	/	/
COCCCn1c(N)c(C(=O)OCCOC)c2nc3ccccc3nc21	.	.	.	.	.	.	/	/	/	/
COc1cc(C)c(CN2CC=C(c3ccc(F)cc3)CC2)cc1C	.	.	.	.	.	?	/	/	/	/
COC(=O)C1=C(c2ccc3ccccc3c2)C[C@@H]2CC[C@H]1N2C(=O)N1CCOCC1	.	.	13µM	.	?	.	?	.	.	.
COC(=O)C1=C(c2ccc(-c3ccccc3)c(F)c2)C[C@@H]2CC[C@H]1N2C(=O)N1CCC(C)CC1	.	.	4.5µM	.	16µM	?	7.3µM	?	9.2µM	.
CCCCCn1c(=O)c(C(=O)Nc2ccccc2Cl)c(O)c2ccccc21	.	.	.	/	.	/	/	/	/	/
COc1ccc(C=C(C(=O)O)c2ccc(OC)cc2)cc1	.	.	.	.	?	?	/	/	/	/
CSCCC(c1nnnn1C1CCCCC1)N1CCC(n2c(=O)[nH]c3ccccc32)CC1 (stereo unspecified)	/	.	14µM	?	/	?	26µM	.	.	.
CC(C)c1ccc(Cc2cnc(NC(=O)c3ccc4c(c3)CC(c3ccccc3)OC4=O)s2)cc1 (stereo unspecified)	.	.	.	.	?	.	/	/	/	/
COc1ccc(CCCc2nnc(SCC(=O)Nc3ccc(C)c(C)c3)o2)cc1	.	.	?	.	?	.	/	/	/	/
